Source: PubChem BioAssay
Hits are enriched below; roughly 9.4% of the tested compounds scored in any of these assays.
ALDH1A1 inh – qHTS Assay for Inhibitors of Aldehyde Dehydrogenase 1 (ALDH1A1). Purified ALDH1A1, NADH fluorescence, propionaldehyde substrate. Potency, µM (series often up to 75.3 µM), without a hit: top-dose activity, negative = inhibition, usual class: inhibitors. 7.3% of 220,000 active. AID 1030, 2008; active = well fitted inhibition curve with a large enough effect, not every such curve was filed as active; inconclusive = small, poorly fitted or top-dose-only effect, or another doubt; inactive = no such curve, though single readings can be large or run the other way;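 also: potency is read from the fitted curve at half-maximal effect; plate controls were no enzyme wells and a reference inhibitor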
HPGD inh – qHTS Assay for Inhibitors of HPGD (15-Hydroxyprostaglandin Dehydrogenase) | 15-hydroxyprostaglandin dehydrogenase [NAD(+)] (Homo sapiens), P15428 | purified HPGD, NADH fluorescence kinetic, PGE2 substrate | Potency, µM, for the others: at the top dose activity change, negative = inhibition, most hits filed as inhibitors | 4.3% of 150,000 active | AID 894, 2007; active = well fitted inhibition curve with a large enough effect, not every such curve was filed as active; inconclusive = small, poorly fitted or top-dose-only effect, or another doubt; inactive = no such curve, though single readings can be large or run the other way; also: potency is read from the fitted curve at half-maximal effect; % is scaled to controls: 0 for no effect and ±100 for the full control effect
Target sequence (P15428 whole entry, looked up): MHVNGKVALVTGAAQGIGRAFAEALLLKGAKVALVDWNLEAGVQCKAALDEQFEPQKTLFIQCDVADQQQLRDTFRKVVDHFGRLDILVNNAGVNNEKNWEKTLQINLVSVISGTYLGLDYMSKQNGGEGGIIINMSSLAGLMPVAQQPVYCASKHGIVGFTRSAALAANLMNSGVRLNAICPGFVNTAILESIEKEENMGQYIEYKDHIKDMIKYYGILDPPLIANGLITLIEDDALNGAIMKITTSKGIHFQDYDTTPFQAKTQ
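20 nM HPGD preincubated 15 min at room temperature with compound in 50 mM Tris-HCl pH 8, 0.01% Tween 20. Started with 1 mM NAD+ and 30 uM prostaglandin E2; NADH fluorescence (360/450 nm) read 5 times over 30-s intervals, last minus first.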
HTT ATP protect – qHTS Multiplex Assay to Identify Dual Action Probes in a Cell Model of Huntington: Cytoprotection (ATP); Potency, µM (doses to about 56.4 µM), inactives show cytoprotection (ATP increase), hits mostly activators; 0.14% of 230,000 active; PC12 HTT-Q103 induced, cytoprotection, ATP luminescence, 40 h; also: potency is read from the fitted curve at half-maximal effect; % of control where 0% means no effect; nearly all actives have a fitted effect of over 45% in size
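Readout: ATPlite luminescence (ATP level). Model: stable PC12, inducible Htt exon1 Q103-GFP. Inducer: tebufenozide, 100 nM final. Compounds: dose series. No G418 in medium.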
IMPase inh – qHTS Assay for Identifying the Cell-Membrane Permeable IMPase Inhibitors. CHO-M1 cells, IP1 accumulation, HTRF TR-FRET ratio. inhibition (IP1 accumulation), % at 46.1 µM. 120,000 tested, under 10 active. AID 901, 2007; active = well fitted curve in the direction sought with a large enough effect in the signal ratio, not every such curve was filed as active; inconclusive = small, poorly fitted or top-dose-only effect, or a change in a side signal; inactive = no such curve, though single readings can be large or run the other way; the % refers to the signal ratio;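 also: cells stimulated with carbachol in lithium chloride buffer; plate controls were DMSO basal wells for no effect and reference inhibitor wells for full effect; higher means more IMPase inhibition seen as more IP1 and lower FRET ratio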
Target sequence (P97697 whole entry, looked up): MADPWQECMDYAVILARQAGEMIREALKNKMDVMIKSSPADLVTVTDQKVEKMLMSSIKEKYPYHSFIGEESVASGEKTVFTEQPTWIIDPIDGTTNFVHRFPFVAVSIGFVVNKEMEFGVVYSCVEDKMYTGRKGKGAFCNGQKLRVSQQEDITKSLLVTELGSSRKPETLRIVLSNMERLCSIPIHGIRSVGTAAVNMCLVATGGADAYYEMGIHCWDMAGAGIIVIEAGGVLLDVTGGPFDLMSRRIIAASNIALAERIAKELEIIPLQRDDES
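In this qHTS, compounds (final up to 46 uM) act on CHO-M1 cells that are then activated through the M1 receptor with carbachol, in pH 7.4 buffer containing 50 mM LiCl, for 30 min. IP1 accumulation is quantified by the IP-One immunoassay.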
HttQ103 aggreg – qHTS Multiplex Assay to Identify Dual Action Probes in a Cell Model of Huntington: Aggregate Formation (GFP); PC12 HttQ103-GFP aggregates, Acumen cytometry, 40 h; Potency, µM (series often up to 46.1 µM), inactives show top-dose activity change, negative = inhibition, most hits filed as inhibitors; 1.1% of 220,000 active; also: potency is read from the fitted curve at half-maximal effect; % is scaled to controls: 0 for no effect and ±100 for the full control effect; nearly all actives have a fitted effect of over 60% in size
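Huntingtin Q103 exon 1–GFP aggregates in induced PC12 cells (100 nM tebufenozide) were quantified by cytometry from lysates, with compounds dosed in titration.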
IMPase Li inh – qHTS Assay for Identifying the Cell-Membrane Permeable IMPase Inhibitors: Potentiation with Lithium | CHO-M1 cells, IP1 TR-FRET (IP-One), carbachol + lithium | Potency, µM (titrated, usually from 59.4 µM), without a hit: top-dose activity, negative = IMPase inhibition, most hits filed as inhibitors | 0.35% of 210,000 active;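 also: IP1 builds up when IMPase is blocked and the TR-FRET signal falls; potency is read from the fitted curve at half-maximal effect; plate controls were basal vehicle for no effect and high inhibitor control for full effect; nearly all actives have a fitted effect of over 50% in size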
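Readout is a homogeneous TR-FRET IP1 immunoassay (Ex 320, Em 665 and 620), where raised cytosolic IP1 lowers signal. Cells were CHO-M1 treated 30 min at 37C with test compounds plus a little lithium; AC50 values came from Hill-equation fitting.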
* marks the source's active call; other numbers are inactive results; u = inconclusive; x = no result shown; [ ] = another dose, or the depositor's remark. Unless noted, calls follow the shape of the dose curve; as a rule, active = well fitted curve in the direction sought with a large enough effect; inconclusive = small, poorly fitted or top-dose-only effect, or another doubt; inactive = no such curve, though single readings can be large; an effect the other way counts as inactive or inconclusive.

SMILES	ALDH1A1 inh	HPGD inh	HTT ATP protect	IMPase inh	HttQ103 aggreg	IMPase Li inh
CCOC(=O)c1c(NC(=S)Nc2ccccc2)sc(C)c1C	25µM*	22µM*	14%[10 µM]	1	3%	u
CC(C)CC(=O)CC1(O)C(=O)Nc2ccccc21 (configuration not stated)	18%	x	1%[10 µM]	x	7%[9.22 µM]	-1%
C/C(=N\NC(=O)c1ccc(COc2ccccc2)cc1)c1ccncc1	25µM*	x	-19%	x	1%	21%
Cc1cc(C(=O)N/N=C/c2cc(Br)ccc2OC(=O)c2ccccc2Cl)n[nH]1	2%	x	8%[10 µM]	x	-16%[9.22 µM]	3%
O=C(CSc1nc2cccnc2n1Cc1ccccc1)NCc1ccco1	25µM*	32µM*	6%[10 µM]	1	-8%	10%[38.3 µM]
CC(C)Cc1nnc(NS(=O)(=O)c2ccc(Cl)cc2)s1	u	-6%	-4%[10 µM]	-8	6%	-7%
CCOC(=O)c1c(C)[nH]c(C)c1C(=O)COc1ncnc2cc([N+](=O)[O-])ccc12	2%	x	18%[10 µM]	x	8%	12%
COc1ccc(OC2C=CC(c3ccccc3)OC2CO)c(C(C)(C)C)c1 (configuration not stated)	14%[13.5 µM]	x	-6%[10 µM]	x	x	x
Cn1ccnc1SCC(=O)Nc1cccc2ccccc12	0%	25µM*	-3%	-1	27%	-5%[38.3 µM]
Cc1ccc2[nH]c3c(NCc4ccco4)ncnc3c2c1	u	u	-89%[0.074 µM]	0	11µM*	13%[38.3 µM]
Cc1cc2cc(CNC(=O)c3cccs3)ccc2n1C	-10%	2.8µM*	x	x	4%	-12%
CCOC(=O)CNC(=O)CSc1nc(-c2ccc(C)cc2)ns1	u	x	x	x	14%	8%
COc1ccc(/C=C/C(=O)Nc2ccc(OC)nc2)cc1	-10%	-12%	x	x	21%	-1%
CC(=O)OCCNc1cc(Sc2nc3ccccc3[nH]2)c2nonc2c1[N+](=O)[O-]	10%	3.2µM*	-35%[10 µM]	-3	u	-11%
CCOc1ccc(NCc2nnc(SCc3ccc(Cl)cc3)n2-c2ccccc2)cc1	16µM*	-5%	10%[10 µM]	x	u	18%
COC(=O)C1=C(N)Oc2cc(C)n(Cc3ccccc3)c(=O)c2C1c1ccccc1 (configuration not stated)	-12%	-23%	-4%	-5	2%[9.22 µM]	34%[38.3 µM]
COc1ccc(/C=N/NC(=O)c2nn(-c3ccc(C)c(C)c3)c(=O)c3ccccc23)cc1	-10%	u	-5%[10 µM]	-7[1.84 µM]	6%	23%[38.3 µM]
CCOC(=O)c1ccc(NC(=O)C(C)NS(=O)(=O)c2ccc(OC)cc2)cc1 (configuration not stated)	14µM*	u	5%	-5	-3%	47%[38.3 µM]
C[C@H](NC(=O)CNC(=O)[C@@H](NC(=O)[C@H](Cc1ccccc1)NC(=O)CNC(=O)CNC(=O)[C@@H](N)Cc1ccccc1)[C@@H](C)O)C(=O)N[C@@H](CCCN=C(N)N)C(=O)N[C@@H](CCCCN)C(=O)N[C@@H](CO)C(=O)N[C@@H](C)C(=O)N[C@@H](CCCN=C(N)N)C(=O)N[C@H](CN)CCCCN	7%	x	-20%	x	x	-3%
COc1ccc(CNCC(=O)Nc2ccccc2-n2cccc2)cc1	28µM*	x	-21%[10 µM]	x	6%	14%
N#Cc1c(NC(=O)Cn2c(=O)oc3ccccc32)oc(-c2ccccc2)c1-c1ccccc1	13µM*	u	9%	7	20µM*	16%[38.3 µM]
N#CC(=C=[N-])c1nc2ccccc2nc1-[n+]1cccc(NC(=O)c2ccc(F)cc2)c1	-8%	x	21%[10 µM]	x	40%[9.22 µM]	x
